Source: PubChem
JMJD2A Tudor: blocks the human JMJD2A Tudor domain; AlphaScreen JMJD2A-Tudor / H3K4me3 peptide binding; AID 504339; 390,000 tested, 4.4% active; Potency, µM (doses to about 114 µM), without a hit: at the highest dose activity change, negative = inhibition, actives largely listed as inhibitors; O75164; further: on the % scale 0 is the no-effect control and ±100 the full control effect; nearly all actives have a fitted effect of over 50% in size
PLK1 PBD inh: PLK1 (human) polo-box domain binding inhibition; Potency, µM, for inactives: max response, negative = inhibition, actives largely listed as inhibitors; Plk1 PBD binding of FITC phosphopeptide, fluorescence polarization; P53350; 360,000 tested, 2.8% active; AID 720504; further: series mostly up to about 57 µM; on the % scale 0 is the no-effect control and ±100 the full control effect; nearly all actives have a fitted effect of over 65% in size
VDR inhibitor: blocks the human vitamin D receptor; P11473; VDR-SRC2-3 peptide fluorescence polarization, 2 h; Potency, µM, without a hit: max response, negative = inhibition, most hits filed as inhibitors; 400,000 tested, 0.93% active; AID 504847; further: on the % scale 0 is the no-effect control and ±100 the full control effect
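Fluorescence polarization assay measuring small-molecule disruption of VDR binding to the coregulator peptide SRC2-3. Compounds were pin-transferred (23 nl) into the reagent mix and incubated 2 h at room temperature before reading.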
HP1b chromo inh: blocks HP1-beta chromodomain binding to methylated histone tails; AlphaScreen HP1-beta / biotin-H3K9me3 peptide binding; Potency, µM (top dose mostly 114 µM), without a hit: at the highest dose activity change, negative = inhibition, actives largely listed as inhibitors; 390,000 tested, 0.56% active; AID 540317; further: nearly all actives have a fitted effect of over 70% in size
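HP1-beta protein (50 nM final) preincubated 30 min at room temperature with biotinylated H3(1-18)K9me3 peptide (50 nM) in PBS pH 7.4, 0.01% Tween-20, then compound added for 30 min. AlphaScreen streptavidin donor/nickel chelate acceptor beads (10 ug/mL final), 30 min dark, luminescence read.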
G9a inh: G9a (human) methyltransferase inhibition; 350,000 tested, 8.8% active; G9a H3K9 monomethylation, AlphaScreen, 2 h; Potency, µM (doses to about 102 µM), for inactives: top-dose activity, negative = inhibition, hits mostly inhibitors; Q96KQ7; further: on the % scale 0 is the no-effect control and ±100 the full control effect; nearly all actives have a fitted effect of over 75% in size
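AlphaScreen read-out: biotin-H3K9 peptide (500 nM) methylation by 20 nM enzyme with 20 uM SAM, 2 h at room temperature after 15 min compound preincubation; anti-monomethyl H3K9 antibody plus donor/acceptor beads, 10 min dark.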
BAZ2B block: BAZ2B (human) inhibition. AlphaScreen BAZ2B-H3K14Ac peptide displacement. Potency, µM (doses to about 114 µM), for inactives: top-dose activity change, negative = inhibition, usual class: inhibitors. 360,000 tested, 4.4% active. Q9UIF8. AID 504333; further: on the % scale 0 is the no-effect control and ±100 the full control effect; nearly all actives have a fitted effect of over 60% in size
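BAZ2B 50 nM plus b-H3(5-23)K14Ac 50 nM, PBS pH 7.4/0.01% Tween-20, 30 min RT; compound added (max 110 uM), 30 min RT; streptavidin donor/Ni-chelate acceptor beads 10 ug/mL final, 20 min dark; AlphaScreen read.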
* marks the source's active call; other numbers are inactive results; [ ] = another dose, or the depositor's remark. In the library only some 11% were active in any assay of this set; here they are far more common. The call rests on the fitted dose curve; in most records, active means well fitted curve in the direction sought with a large enough effect; inconclusive means small, poorly fitted or top-dose-only effect, or another doubt; inactive means no such curve, though single readings can be large; an effect the other way counts as inactive or inconclusive. Potency means the concentration at half of the fitted maximal effect.

CCCCCCCCCCCCCCCCCCOCC(O)CO (stereo not drawn) was read as VDR inhibitor -5.9% and G9a inh 23.7%[59 µM].
For CCOC(=O)[C@]12CCC=C1N(Cc1ccco1)C(=O)[C@H](CC(=O)NCCc1ccccc1OC)C2 the results were PLK1 PBD inh -13.3%.
`Cc1cc(/C=C2/NC(=O)NC2=O)c(C)n1-c1ccc(N2CCOCC2)cc1` gave JMJD2A Tudor inconclusive, PLK1 PBD inh -20.3%, VDR inhibitor -14.6%, HP1b chromo inh inconclusive, G9a inh 44.7µM* and BAZ2B block inconclusive.
COc1ccc(Oc2ccc(/C=C/C(=O)c3ccc(O)cc3)cc2[N+](=O)[O-])cc1 was read as JMJD2A Tudor inconclusive, PLK1 PBD inh -5.5%, VDR inhibitor inconclusive, HP1b chromo inh -23.6%, G9a inh 39.8µM* and BAZ2B block inconclusive.
`O=C(C1CC(=O)N(c2ccc3c(c2)OCCO3)C1)N1CCN(c2ccccc2)CC1` (stereo not drawn) gave JMJD2A Tudor inconclusive, PLK1 PBD inh -12.7%, VDR inhibitor -10.0%, HP1b chromo inh -17.4%, G9a inh inconclusive and BAZ2B block 50.1µM*.
For Cc1oc2c(O)c(O)ccc2c(=O)c1-c1cnn(-c2ccccc2)c1 the results were JMJD2A Tudor inconclusive, PLK1 PBD inh -13.5%, VDR inhibitor -7.8%, HP1b chromo inh 9.8%, G9a inh inconclusive and BAZ2B block inconclusive.
Screening CCOC(=O)c1c(CN(CC)CC)n(-c2ccccc2)c2ccc(O)cc12 returned JMJD2A Tudor -24.6%, PLK1 PBD inh 8.8%, VDR inhibitor -1.6%, HP1b chromo inh inconclusive, G9a inh -8.0% and BAZ2B block -2.3%.
For O=C(NC(=S)NNC(=O)[C@H]1C[C@@H]1c1ccccc1)c1cccc(F)c1 the results were JMJD2A Tudor -10.3%, PLK1 PBD inh -3.7%, VDR inhibitor 6.8%, HP1b chromo inh 1.9%, G9a inh 15.8µM* and BAZ2B block 0.5%.
Screening O=[N+]([O-])c1ccc2nc(NS(=O)(=O)c3ccc(F)cc3)sc2c1 returned JMJD2A Tudor -20.0%, PLK1 PBD inh inconclusive, VDR inhibitor -27.0%, HP1b chromo inh 16.0%, G9a inh 79.4µM* and BAZ2B block -10.9%.
For COc1ccccc1/C=C1\SC(N2CCC(C)CC2)=NC1=O the results were JMJD2A Tudor -25.9%, PLK1 PBD inh -14.8%, VDR inhibitor 8.7%, HP1b chromo inh 13.0%, G9a inh -11.5% and BAZ2B block -21.1%.
Screening CC(C)c1ncc(CO)n1Cc1c(Cl)cccc1Cl returned PLK1 PBD inh 3.7%.
`Cc1ccc(NC(=O)CCC(=O)NNC(=S)Nc2ccccc2)c(C)c1` gave JMJD2A Tudor -3.6%, PLK1 PBD inh 1.0%, VDR inhibitor -0.9%, HP1b chromo inh 47.2% and BAZ2B block -36.5%.
For Cc1ccc(C(=O)Nc2ccc(Oc3ccc(C(=O)O)c(C(=O)O)c3)cc2)cc1C the results were JMJD2A Tudor 79.4µM*, PLK1 PBD inh inconclusive, VDR inhibitor -12.2%, HP1b chromo inh 29.5%, G9a inh inconclusive and BAZ2B block -12.6%.
`COc1ccc2[nH]c3c(C)c4ccncc4c(C)c3c2c1` gave JMJD2A Tudor -31.3%, PLK1 PBD inh -8.4%, VDR inhibitor 4.0%, HP1b chromo inh 15.6%, G9a inh 39.8µM* and BAZ2B block inconclusive.
`COc1cc(OC)c2c(-c3cccc(-c4ccc(F)c(Cl)c4)c3)cc(=O)oc2c1` gave JMJD2A Tudor -15.8%, PLK1 PBD inh -5.2%, VDR inhibitor 14.4% and HP1b chromo inh 30.6%.
Nc1nnc(SCC(=O)NNC(=O)c2ccc(Cl)cc2)s1 was read as JMJD2A Tudor -16.9%, PLK1 PBD inh -16.0%, VDR inhibitor 8.2%, HP1b chromo inh 23.4%, G9a inh 8.91µM* and BAZ2B block -1.3%.
For COc1ccccc1N1CCN(CC(O)COc2cc(C)cc(C)c2)CC1 (stereo not drawn) the results were JMJD2A Tudor 79.4µM*, VDR inhibitor 7.1%, HP1b chromo inh 14.6%, G9a inh inconclusive and BAZ2B block inconclusive.
Cn1c(-c2sccc2OCc2ccc(Cl)cc2Cl)n[nH]c1=S was read as JMJD2A Tudor -17.3%[11.4 µM], PLK1 PBD inh 26.7µM*, VDR inhibitor 1.7%, HP1b chromo inh -16.3%, G9a inh 3.16µM* and BAZ2B block inconclusive.
`C=CCNC(=S)Nc1c(C(=O)OC)[nH]c2cc(OC)ccc12` gave JMJD2A Tudor inconclusive, PLK1 PBD inh -18.4%, VDR inhibitor -8.3%, HP1b chromo inh 34.1%, G9a inh 11.2µM* and BAZ2B block -21.5%.
For CC(C)C(=O)Nc1sc2c(c1-c1nc3ccccc3[nH]1)CCCC2 the results were JMJD2A Tudor -22.9%, PLK1 PBD inh -14.8%, VDR inhibitor 6.5%, HP1b chromo inh 41.4%, G9a inh 14.1µM* and BAZ2B block 4.1%.
Screening CCCSCCCNC(=O)c1ccc2c(c1)nc1n2CCCCC1 returned JMJD2A Tudor -0.3%, VDR inhibitor 12.1%, HP1b chromo inh 24.9%[57 µM], G9a inh 11.1%[59 µM] and BAZ2B block 1.7%.
Screening CC1OC(OCC2OC(Oc3cc(O)c4c(c3)OC(c3ccc(O)cc3)CC4=O)C(O)C(O)C2O)C(O)C(O)C1O (stereo not drawn) returned VDR inhibitor -4.4%.
For CCOc1ccccc1NC(=O)c1c(NCc2cccs2)sc2c1CCC(C)C2 (stereo not drawn) the results were JMJD2A Tudor -10.3%, VDR inhibitor 10.5%, HP1b chromo inh 19.8%, G9a inh -42.4%[59 µM] and BAZ2B block -11.1%.
For COc1ccccc1N1CCN(C(=O)c2cc(S(=O)(=O)N3CCC(C)CC3)cn2C)CC1 the results were JMJD2A Tudor -9.9%, VDR inhibitor 15.9%, HP1b chromo inh 25.0%[57 µM], G9a inh -12.1%[59 µM] and BAZ2B block -17.7%.
Screening Nc1ncnc2c1nc(Br)n2C1OC2COP(=O)(O)O[C@@H]2C1O (stereo partly drawn) returned VDR inhibitor 5.3% and G9a inh inconclusive.
CC(C)(C)c1ccc(OCCn2ccccc2=O)cc1 was read as JMJD2A Tudor 3.55µM*, PLK1 PBD inh -12.6%, VDR inhibitor 1.6%, HP1b chromo inh 17.3%, G9a inh 5.1% and BAZ2B block 2.7%.
For COCCN1Cc2cccc(C(=O)N3CCN(c4cc(C)ccc4C)CC3)c2C1=O the results were JMJD2A Tudor -28.6%, PLK1 PBD inh -17.1%, VDR inhibitor -13.5%, HP1b chromo inh 25.6%, G9a inh 44.7µM* and BAZ2B block 6.0%.
For COc1ccccc1N1CCN(CC(O)COc2ccc(C)c(C)c2)CC1 (stereo not drawn) the results were JMJD2A Tudor inconclusive, PLK1 PBD inh -11.9%, VDR inhibitor -3.5%, HP1b chromo inh 13.1%, G9a inh -28.3% and BAZ2B block inconclusive.
